Test in all cases: DAPPL (digital affinity profiling via proximity ligation, sequencing); 10 mM Tris-HCl pH 7.5, 50 mM NaCl, 1 mM DTT, 4% glycerol, room temperature, 30 min; GST-TFs on glutathione beads, 16-mer random dsDNA library, 0.1% formaldehyde crosslink after washing; high values mean tight binding
Common to all, as to conditions: protein: recombinant; tags: N-terminal GST; dsDNA, one strand shown

In one experiment the target is T1, FLI1 (Homo sapiens, UniProt Q01543 1-452).
T1 sequence: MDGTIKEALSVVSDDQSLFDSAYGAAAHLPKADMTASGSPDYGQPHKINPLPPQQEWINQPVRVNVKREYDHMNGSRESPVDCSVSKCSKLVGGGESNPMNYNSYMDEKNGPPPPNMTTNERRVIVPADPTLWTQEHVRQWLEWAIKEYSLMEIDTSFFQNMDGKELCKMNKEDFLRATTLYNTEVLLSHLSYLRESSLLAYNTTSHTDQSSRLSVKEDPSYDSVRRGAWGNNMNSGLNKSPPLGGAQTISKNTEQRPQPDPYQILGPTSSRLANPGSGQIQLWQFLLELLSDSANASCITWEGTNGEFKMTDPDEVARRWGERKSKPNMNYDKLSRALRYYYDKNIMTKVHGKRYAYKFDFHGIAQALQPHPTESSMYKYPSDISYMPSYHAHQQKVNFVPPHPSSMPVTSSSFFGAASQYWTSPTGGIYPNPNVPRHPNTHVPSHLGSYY
The method in brief: (§1)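 GST fusions of human transcription factors were expressed in yeast and captured with glutathione beads. Once given DNA barcodes and pooled alongside a tag-only sample, they were incubated for 30 min at room temperature with 200 nmole of a random double-stranded 16-mer DNA library in Tris/NaCl/DTT/glycerol buffer, then washed, crosslinked (0.1% formaldehyde), proximity-ligated, PCR-amplified and sequenced on an Illumina NextSeq500. The binding signal of each hexamer is its read frequency for a factor divided by its frequency for the tag-only sample.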

For a further experiment, the target named is T2, ELK1 (Homo sapiens, UniProt P19419 1-428).
T2 sequence: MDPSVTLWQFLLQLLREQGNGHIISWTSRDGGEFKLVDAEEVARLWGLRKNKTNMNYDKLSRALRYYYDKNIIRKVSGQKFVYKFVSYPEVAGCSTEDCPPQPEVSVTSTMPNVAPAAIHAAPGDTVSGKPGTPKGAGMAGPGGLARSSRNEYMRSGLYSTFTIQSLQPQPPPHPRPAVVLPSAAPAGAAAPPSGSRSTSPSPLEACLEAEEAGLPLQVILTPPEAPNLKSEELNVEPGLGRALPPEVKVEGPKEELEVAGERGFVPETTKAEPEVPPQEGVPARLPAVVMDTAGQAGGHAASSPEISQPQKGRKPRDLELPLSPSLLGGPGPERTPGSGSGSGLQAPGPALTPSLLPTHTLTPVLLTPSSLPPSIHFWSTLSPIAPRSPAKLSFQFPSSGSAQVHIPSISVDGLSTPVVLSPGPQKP
The method in brief: as §1

The next experiment concerns the target T3, GABPA (Homo sapiens, UniProt Q06546 1-454).
T3 sequence: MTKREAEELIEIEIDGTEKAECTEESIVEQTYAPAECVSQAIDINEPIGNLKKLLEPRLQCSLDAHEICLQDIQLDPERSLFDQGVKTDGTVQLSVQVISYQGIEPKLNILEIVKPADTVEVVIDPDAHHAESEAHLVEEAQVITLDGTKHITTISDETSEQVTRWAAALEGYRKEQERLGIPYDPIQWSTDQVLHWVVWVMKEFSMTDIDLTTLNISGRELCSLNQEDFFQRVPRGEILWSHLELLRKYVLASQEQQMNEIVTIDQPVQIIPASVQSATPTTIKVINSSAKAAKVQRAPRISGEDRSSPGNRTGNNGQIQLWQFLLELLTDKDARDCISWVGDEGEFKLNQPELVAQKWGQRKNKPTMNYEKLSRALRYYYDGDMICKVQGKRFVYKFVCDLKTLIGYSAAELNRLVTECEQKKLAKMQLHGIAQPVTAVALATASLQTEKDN
The method in brief: as §1

In a further experiment the target is T4, ERG (Homo sapiens, UniProt P11308 1-479).
T4 sequence: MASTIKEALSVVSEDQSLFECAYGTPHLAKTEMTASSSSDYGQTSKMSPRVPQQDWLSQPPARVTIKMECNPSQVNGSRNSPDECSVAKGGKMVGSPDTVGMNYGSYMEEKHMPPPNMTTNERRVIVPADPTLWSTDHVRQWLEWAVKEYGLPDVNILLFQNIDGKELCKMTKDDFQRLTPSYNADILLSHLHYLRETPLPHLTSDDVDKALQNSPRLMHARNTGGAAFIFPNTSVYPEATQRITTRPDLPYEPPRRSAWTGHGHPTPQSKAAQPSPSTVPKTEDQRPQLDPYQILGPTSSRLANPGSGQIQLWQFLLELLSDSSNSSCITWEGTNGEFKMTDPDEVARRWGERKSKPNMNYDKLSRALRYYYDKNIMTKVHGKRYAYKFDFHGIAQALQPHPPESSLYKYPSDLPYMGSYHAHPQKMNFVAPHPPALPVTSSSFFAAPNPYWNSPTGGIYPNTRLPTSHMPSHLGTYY
The method in brief:
as §1

Another experiment has as its target ELF1 (Homo sapiens, UniProt P32519 1-619). The method in brief:
as §1

The next experiment concerns the target T5, EHF (Homo sapiens, UniProt Q9NZC4 1-300).
T5 sequence: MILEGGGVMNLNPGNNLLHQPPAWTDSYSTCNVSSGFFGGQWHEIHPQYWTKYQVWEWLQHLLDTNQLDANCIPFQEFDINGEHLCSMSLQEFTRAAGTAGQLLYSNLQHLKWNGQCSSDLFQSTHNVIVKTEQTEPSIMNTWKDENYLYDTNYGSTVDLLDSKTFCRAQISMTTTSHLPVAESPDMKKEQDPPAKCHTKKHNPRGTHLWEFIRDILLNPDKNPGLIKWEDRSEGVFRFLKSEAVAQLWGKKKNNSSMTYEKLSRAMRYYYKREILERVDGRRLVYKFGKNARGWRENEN
The method in brief: as §1

Another experiment concerns the target SPI1 (Homo sapiens, UniProt P17947 1-270). The method in brief:
as §1

The next experiment addresses SPIB (Homo sapiens, UniProt Q01892 1-262). The method in brief:
as §1

Another experiment has as its target T6, ELK3 (Homo sapiens, UniProt P41970 1-407).
T6 sequence: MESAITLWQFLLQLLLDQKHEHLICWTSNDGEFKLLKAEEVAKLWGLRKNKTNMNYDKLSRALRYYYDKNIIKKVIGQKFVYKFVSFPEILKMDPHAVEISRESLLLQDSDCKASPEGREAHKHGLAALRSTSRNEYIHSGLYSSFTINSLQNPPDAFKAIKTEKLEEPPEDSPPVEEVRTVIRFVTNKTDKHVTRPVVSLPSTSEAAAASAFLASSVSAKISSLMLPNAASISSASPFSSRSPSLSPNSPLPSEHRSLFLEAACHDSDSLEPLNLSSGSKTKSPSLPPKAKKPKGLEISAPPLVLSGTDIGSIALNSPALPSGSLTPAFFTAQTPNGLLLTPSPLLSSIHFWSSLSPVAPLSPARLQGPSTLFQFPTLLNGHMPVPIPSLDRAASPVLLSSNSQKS
The method in brief:
as §1

ELF1, sequence (P32519 whole entry): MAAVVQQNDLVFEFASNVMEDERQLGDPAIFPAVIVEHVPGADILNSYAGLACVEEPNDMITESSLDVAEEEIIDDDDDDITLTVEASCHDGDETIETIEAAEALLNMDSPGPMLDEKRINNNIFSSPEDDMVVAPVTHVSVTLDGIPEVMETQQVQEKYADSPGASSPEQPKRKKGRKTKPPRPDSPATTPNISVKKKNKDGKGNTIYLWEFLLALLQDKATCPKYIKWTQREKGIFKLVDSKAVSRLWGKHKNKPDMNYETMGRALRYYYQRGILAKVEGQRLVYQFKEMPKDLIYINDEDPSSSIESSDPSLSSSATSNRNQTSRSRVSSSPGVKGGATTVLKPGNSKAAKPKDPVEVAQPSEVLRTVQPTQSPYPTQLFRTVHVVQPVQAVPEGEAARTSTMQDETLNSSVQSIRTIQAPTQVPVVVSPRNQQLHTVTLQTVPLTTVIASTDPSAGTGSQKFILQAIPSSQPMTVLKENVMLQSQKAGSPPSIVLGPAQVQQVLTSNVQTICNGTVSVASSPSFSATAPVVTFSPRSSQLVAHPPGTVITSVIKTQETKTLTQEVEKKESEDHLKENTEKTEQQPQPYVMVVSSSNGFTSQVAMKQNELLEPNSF
SPIB, sequence (Q01892 whole entry): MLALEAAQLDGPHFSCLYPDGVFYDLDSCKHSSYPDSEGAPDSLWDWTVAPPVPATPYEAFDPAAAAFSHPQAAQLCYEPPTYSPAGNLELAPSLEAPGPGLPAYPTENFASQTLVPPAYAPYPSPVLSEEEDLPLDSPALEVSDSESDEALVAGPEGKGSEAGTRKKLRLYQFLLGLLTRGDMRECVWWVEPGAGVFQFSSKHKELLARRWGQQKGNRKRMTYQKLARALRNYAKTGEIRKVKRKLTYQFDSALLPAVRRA

Regarding TTAACA, the binding signal with FLI1 was 1.18 fold enrichment (6-mer frequency, TF over GST control); with ELK1, 1.13 fold enrichment (6-mer frequency, TF over GST control); with GABPA, 1.15 fold enrichment (6-mer frequency, TF over GST control); with ERG, 1.15 fold enrichment (6-mer frequency, TF over GST control); in the experiment with ELF1, 1.17 fold enrichment (6-mer frequency, TF over GST control); in the experiment with EHF, 1.13 fold enrichment (6-mer frequency, TF over GST control). The binding signal is 1.15 fold enrichment (6-mer frequency, TF over GST control) in the experiment with SPI1; 1.14 fold enrichment (6-mer frequency, TF over GST control) in the experiment with SPIB; 1.19 fold enrichment (6-mer frequency, TF over GST control) in the experiment with ELK3.
AAACCC: the binding signal with FLI1 is 1.26 fold enrichment (6-mer frequency, TF over GST control); with ELK1 it was 1.32 fold enrichment (6-mer frequency, TF over GST control); in the experiment with GABPA it was 1.22 fold enrichment (6-mer frequency, TF over GST control); with ERG, 1.25 fold enrichment (6-mer frequency, TF over GST control); with ELF1, 1.32 fold enrichment (6-mer frequency, TF over GST control); with EHF, 1.27 fold enrichment (6-mer frequency, TF over GST control). Besides, the binding signal with SPI1 is 1.22 fold enrichment (6-mer frequency, TF over GST control); with SPIB, 1.34 fold enrichment (6-mer frequency, TF over GST control); in the experiment with ELK3 it was 1.36 fold enrichment (6-mer frequency, TF over GST control).
For the sequence AAGAAA, the binding signal with FLI1 is 1.08 fold enrichment (6-mer frequency, TF over GST control); with ELK1 it was 1.14 fold enrichment (6-mer frequency, TF over GST control); with GABPA it was 1.25 fold enrichment (6-mer frequency, TF over GST control); in the experiment with ERG it was 1.2 fold enrichment (6-mer frequency, TF over GST control); with ELF1, 1.15 fold enrichment (6-mer frequency, TF over GST control); with EHF it was 1.18 fold enrichment (6-mer frequency, TF over GST control). Besides, the binding signal in the experiment with SPI1 was 1.22 fold enrichment (6-mer frequency, TF over GST control); with SPIB it was 1.1 fold enrichment (6-mer frequency, TF over GST control); in the experiment with ELK3 it was 1.22 fold enrichment (6-mer frequency, TF over GST control).
Consider TAGTTA, for which the binding signal with FLI1 was 1.19 fold enrichment (6-mer frequency, TF over GST control); in the experiment with ELK1, 1.2 fold enrichment (6-mer frequency, TF over GST control); with GABPA, 1.2 fold enrichment (6-mer frequency, TF over GST control); in the experiment with ERG, 1.12 fold enrichment (6-mer frequency, TF over GST control); in the experiment with ELF1 it was 1.11 fold enrichment (6-mer frequency, TF over GST control); with EHF, 1.12 fold enrichment (6-mer frequency, TF over GST control). The binding signal in the experiment with SPI1 is 1.09 fold enrichment (6-mer frequency, TF over GST control); with SPIB, 1.19 fold enrichment (6-mer frequency, TF over GST control); with ELK3, 1.12 fold enrichment (6-mer frequency, TF over GST control).
Consider ATGGAT, for which the binding signal in the experiment with FLI1 is 1.06 fold enrichment (6-mer frequency, TF over GST control); with ELK1 it was 1.11 fold enrichment (6-mer frequency, TF over GST control); with GABPA, 1.18 fold enrichment (6-mer frequency, TF over GST control); with ERG, 1.08 fold enrichment (6-mer frequency, TF over GST control); with ELF1, 1.04 fold enrichment (6-mer frequency, TF over GST control); in the experiment with EHF it was 1.09 fold enrichment (6-mer frequency, TF over GST control). The binding signal is 1.06 fold enrichment (6-mer frequency, TF over GST control) with SPI1; 1.14 fold enrichment (6-mer frequency, TF over GST control) with SPIB; 1.2 fold enrichment (6-mer frequency, TF over GST control) with ELK3.
For the sequence GTCTCG, the binding signal in the experiment with FLI1 is 1.36 fold enrichment (6-mer frequency, TF over GST control); with ELK1, 1.37 fold enrichment (6-mer frequency, TF over GST control); in the experiment with GABPA, 1.3 fold enrichment (6-mer frequency, TF over GST control); in the experiment with ERG, 1.26 fold enrichment (6-mer frequency, TF over GST control); with ELF1, 1.32 fold enrichment (6-mer frequency, TF over GST control); with EHF, 1.28 fold enrichment (6-mer frequency, TF over GST control). Moreover, the binding signal with SPI1 is 1.33 fold enrichment (6-mer frequency, TF over GST control); in the experiment with SPIB it was 1.43 fold enrichment (6-mer frequency, TF over GST control); with ELK3 it was 1.37 fold enrichment (6-mer frequency, TF over GST control).
As for TATCCT, the binding signal is 1.7 fold enrichment (6-mer frequency, TF over GST control) with FLI1; 1.79 fold enrichment (6-mer frequency, TF over GST control) in the experiment with ELK1; 1.71 fold enrichment (6-mer frequency, TF over GST control) in the experiment with GABPA; 1.9 fold enrichment (6-mer frequency, TF over GST control) with ERG; 1.73 fold enrichment (6-mer frequency, TF over GST control) with ELF1; 1.81 fold enrichment (6-mer frequency, TF over GST control) with EHF. Moreover, the binding signal with SPI1 is 1.74 fold enrichment (6-mer frequency, TF over GST control); in the experiment with SPIB, 1.8 fold enrichment (6-mer frequency, TF over GST control); with ELK3 it was 1.76 fold enrichment (6-mer frequency, TF over GST control).

(Values after paper PMC7862700, “An all-to-all approach to the identification of sequence-specific readers for epigenetic DNA modifications on cytosine”.)
